# Bioassay records as filed in PubChem BioAssay.
# A selection: hits, their analogues and other compounds. The true share with any hit is near 2.4%.
# Pol beta inh: blocks human DNA polymerase beta activity; 340,000 tested, 1.3% active; Pol beta primer extension/strand displacement, fluorescence kinetic; Potency, µM (doses to about 114 µM), for the others: top-dose activity change, negative = inhibition, usual class: inhibitors; AID 485314; P06746; also: % is scaled to controls: 0 for no effect and ±100 for the full control effect
#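 Values derive from four-parameter Hill fits of normalized kinetic data: reads at 0 and 10 min following addition of 50 nM substrate to 10 nM Pol beta preincubated 15 min with compound.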
# Pol iota inh: blocks human DNA polymerase iota activity; Q9UNA4; Pol iota fluorescent replication assay, 10 min; Potency, µM (highest dose often 115 µM), for inactives: at the highest dose activity, negative = inhibition, usual class: inhibitors; 390,000 tested, 1% active
#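 Fluorescent replication assay read twice, at 0 min and 10 min after adding 50 nM (final) substrate. Enzyme (10 nM) and compounds were first incubated 15 min at room temperature; enzyme-free buffer wells were negative controls.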
# Pol kappa inh-1: blocks human DNA polymerase kappa activity | Q9UBT6 | Potency, µM (doses to about 107 µM), for the others: top-dose activity, negative = inhibition, actives largely listed as inhibitors | purified Pol kappa, fluorescent DNA synthesis assay, 10 min | 400,000 tested, 0.53% active; also: % is scaled to controls: 0 for no effect and ±100 for the full control effect
# Target sequence (Q9UBT6 whole entry, looked up): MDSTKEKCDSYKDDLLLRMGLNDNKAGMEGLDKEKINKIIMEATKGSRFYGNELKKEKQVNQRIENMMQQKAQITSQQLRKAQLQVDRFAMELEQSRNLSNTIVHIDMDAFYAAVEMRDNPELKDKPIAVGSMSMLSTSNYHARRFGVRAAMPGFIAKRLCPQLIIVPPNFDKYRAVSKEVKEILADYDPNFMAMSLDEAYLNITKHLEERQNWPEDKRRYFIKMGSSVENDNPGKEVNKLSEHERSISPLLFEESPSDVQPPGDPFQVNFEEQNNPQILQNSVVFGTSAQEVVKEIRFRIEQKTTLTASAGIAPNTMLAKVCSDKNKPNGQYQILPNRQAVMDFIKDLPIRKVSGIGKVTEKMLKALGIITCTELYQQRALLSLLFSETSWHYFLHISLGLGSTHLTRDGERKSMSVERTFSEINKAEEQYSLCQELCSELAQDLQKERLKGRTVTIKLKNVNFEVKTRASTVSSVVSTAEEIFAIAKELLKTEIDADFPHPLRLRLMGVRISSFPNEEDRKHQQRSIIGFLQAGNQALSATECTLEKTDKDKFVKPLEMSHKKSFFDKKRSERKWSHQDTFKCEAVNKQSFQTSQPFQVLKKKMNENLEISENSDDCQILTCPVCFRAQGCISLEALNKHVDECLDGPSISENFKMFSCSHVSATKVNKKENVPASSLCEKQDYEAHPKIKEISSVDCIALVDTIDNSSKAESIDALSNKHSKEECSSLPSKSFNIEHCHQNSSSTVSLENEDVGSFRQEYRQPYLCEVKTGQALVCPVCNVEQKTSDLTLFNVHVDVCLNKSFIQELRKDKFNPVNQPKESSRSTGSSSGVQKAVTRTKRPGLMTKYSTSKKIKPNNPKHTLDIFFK
#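 Readout: fluorescence, taken kinetically at 0 and 10 min. Conditions: 10 nM Pol kappa, 15 min RT compound preincubation, 50 nM substrate final. Controls: enzyme-free buffer wells.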
# Pol eta inh-1: DNA polymerase eta (human) inhibition | 390,000 tested, 1.2% active | recombinant Pol eta, fluorescent DNA replication assay | Potency, µM (highest dose often 114 µM), for inactives: at the top dose activity change, negative = inhibition, actives largely listed as inhibitors | AID 588591; also: % is scaled to controls: 0 for no effect and ±100 for the full control effect
#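 Fluorescent replication assay: 50 nM final substrate added after a 15 min room-temperature compound preincubation with 10 nM enzyme. Signal taken at 0 min and again at 10 min.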
# TDP1 inh: TDP1 (human) enzyme inhibition | Q9NUW8 | 350,000 tested, 0.28% active | recombinant TDP1, AlphaScreen DNA substrate cleavage | AID 485290 | Potency, µM (highest dose often 130 µM), for the others: at the highest dose activity change, negative = inhibition, hits mostly inhibitors; also: % is scaled to controls: 0 for no effect and ±100 for the full control effect; nearly all actives have a fitted effect of over 40% in size
#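 Here, a 5' biotin and 3' phosphotyrosine-FITC DNA oligonucleotide reports Tdp1 activity: intact substrate bridges AlphaScreen beads, while cleavage leaves a 3' phosphate and drops signal. All incubations at room temperature.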
# PGK validate: TbPGK inhibition, hit validation; 500 tested, 79% active; Potency, µM (doses to about 57.5 µM), for inactives: top-dose activity change, negative = inhibition, hits mostly inhibitors; TbPGK coupled GAPDH assay, Kinase-Glo luminescence; shares compounds with Pol kappa inh-1; also: % is scaled to controls: 0 for no effect and ±100 for the full control effect; nearly all actives have a fitted effect of over 65% in size
# POLI cherry-pick: Confirm cherry-picked inhibitors of human polymerase iota | Potency, µM, hits mostly inhibitors | shares compounds with Pol kappa inh-1 | AID 720496 | Pol iota primer extension, TAMRA/BHQ fluorescence | 1,500 tested, 77% active
# Pol kappa inh-2: Pol kappa (human) inhibition, cherry-pick confirmation; purified Pol-kappa, fluorescent strand-displacement substrate; Potency, µM, most hits filed as inhibitors; AID 720501; shares compounds with Pol eta inh-1; 920 tested, 76% active
# Pol eta inh-2: Pol eta (human) inhibition, cherry-pick confirmation. shares compounds with Pol eta inh-1. Pol eta primer extension, TAMRA/BHQ fluorescence, 10 min. Potency, µM, most hits filed as inhibitors. 2,600 tested, 64% active
# Numbers without * were called inactive; ? = inconclusive; / = no result given; [ ] = another dose, or the depositor's remark. Calls follow the shape of the dose curve; as a rule, active = well fitted curve in the direction sought with a large enough effect; inconclusive = small, poorly fitted or top-dose-only effect, or another doubt; inactive = no such curve, though single readings can be large; an effect the other way counts as inactive or inconclusive. Potency is read from the fitted curve at half-maximal effect.
SMILES,Pol beta inh,Pol iota inh,Pol kappa inh-1,Pol eta inh-1,TDP1 inh,POLI cherry-pick,Pol eta inh-2,others
CNC(=O)C1CCC(Cn2c(=O)c3sccc3n(CC(=O)Nc3ccccc3)c2=O)CC1 (stereo not drawn),11%,20%,3%,-5%,6%,/,/,
CCOc1ccc(NC(=O)C2CCN(C(=O)N3CC(C)Oc4ccc(Cl)cc43)CC2)cc1 (stereo not drawn),11%,64%,-22%,-8%,5%,/,/,
Cc1ccccc1Cn1c(SCc2ccc(C(=O)NC(C)c3ccccc3)cc2)nc2ccncc21 (stereo not drawn),6%,12%,-8%,-19%,13%,/,/,
Cc1ccc(CNc2ccc(-c3nc(-c4ccncc4)no3)cc2[N+](=O)[O-])cc1,-28%,25%,-21%,-8%,14%,/,/,
CC(=O)c1ccc([N+](C)(C)C)cc1,/,18%,-21%,/,/,/,/,
Cc1nc2ccccn2c1C(=O)N/N=C/c1ccc([N+](=O)[O-])o1,32µM*,11µM*,50µM*,7.9µM*,?,60*,34*,
Nc1c(C(=O)O)ccc2c1C(=O)c1ccccc1C2=O,?,?,-13%,-29%,8%,/,/,
COc1ccc(Cl)cc1C(=O)NCC(c1ccc(N(C)C)cc1)N1CCCC1 (stereo not drawn),10%,1%,-3%[60.1 µM],-14%,4%,/,/,
O=C1NN(c2ccccc2)C(=O)/C1=C\c1ccc(-c2cc([N+](=O)[O-])ccc2O)o1,10µM*,16µM*,40µM*,20µM*,4%,?,27*,
CS(=O)(=O)c1ccc(C(=O)Nc2nc(-c3ccco3)c(-c3ccco3)s2)cc1,/,1.6µM*,3.2µM*,5µM*,10%,/,43*,
CC(C)(C)OC(=O)NCC(=O)NNC(=O)c1cc2ccccc2[nH]1,/,/,/,/,0%,/,/,
O=C(NCc1ccco1)c1ccc([N+](=O)[O-])o1,13µM*,10µM*,?,40µM*,/,42*,54*,
CN(CC(=O)Nc1cccc(F)c1)C(=O)c1cccc(-n2cccc2)c1,/,20µM*,?,7.9µM*,/,30*,76*,
Cc1ccc2nc(-c3ccc(NC(=O)CSc4nc(N)cc(=O)[nH]4)cc3)sc2c1,-2%,-20%,-10%,-3%,/,/,/,
O=C(CSc1nc(-c2ccccc2)nc2c1Cc1ccccc1O2)Nc1ccc(C(=O)O)cc1,2µM*,?,10µM*,7.9µM*,4.5µM*,9.5*,?,Pol kappa inh-2=42*
Cc1noc(CN(C)c2ncnc3ccc(-c4ccc5c(c4)OCO5)cc23)n1,/,/,/,/,-6%,/,/,
CN1N/C(=C\c2ccccc2)N=C2C(=O)N(C)C(=O)N=C21,/,-98%,?,/,2%,2.7*,5.4*,
O=C(CCOc1ccccc1)NO,/,13%,3%,/,/,/,/,
O=C1NN(c2ccc(Cl)cc2)C(=O)/C1=C\c1ccc(-c2cccc(C(=O)O)c2)o1,10µM*,8.9µM*,20µM*,4.5µM*,/,21*,17*,
Cc1ccc(C)c(NC(=O)CN(C)C(=O)c2cccc(-n3cccc3)c2)c1,/,8.9µM*,40µM*,5µM*,3%[0.505 µM],17*,27*,
O=C(N/N=C/c1ccc([N+](=O)[O-])o1)c1cc2c(ccc3ccccc32)o1,3.2µM*,?,-25%,32µM*,0%,27*,19*,
CS/C(=N\S(=O)(=O)c1ccc(F)cc1)c1ccccc1,/,-12%,-4%,/,1%,/,/,
C=CCOc1ccc(C=NNc2ccc(S(=O)(=O)Nc3ccccc3C(=O)O)cc2[N+](=O)[O-])cc1OC,/,14µM*,?,?,-16%,19*,85*,PGK validate=5.2µM*;Pol kappa inh-2=?
CN(C)c1ccc(/C=C/c2cccc3cc4ccccc4nc23)cc1,/,-10%,-15%,/,/,/,/,
O=S(=O)(O)c1cc(O)c(N=Nc2ccc(O)cc2O)c2ccccc12,/,/,20µM*,10µM*,/,19*,38*,PGK validate=23µM*;Pol kappa inh-2=34*
SMILES,Pol beta inh,Pol iota inh,Pol kappa inh-1,Pol eta inh-1,TDP1 inh,POLI cherry-pick,Pol eta inh-2,others
COc1ccc(/C=C2\C(=O)NC(=O)c3ccccc32)cc1OC,/,32µM*,-18%,20µM*,/,84*,30*,
CC/C(=C\c1ccc(C(=O)OC)cc1)c1cc(OC)cc2oc3ccccc3c12,/,26%,8%,/,/,/,/,
N#Cc1ccccc1S(=O)(=O)N1CCN(C(=O)c2cc3c(s2)CCC3)CC1,/,?,?,20µM*,5µM*,?,?,Pol kappa inh-2=?
CCOC(=O)C1=C(CNCc2ccccc2Cl)NC(=O)NC1c1cccc([N+](=O)[O-])c1 (stereo not drawn),3%,0%,-4%,-26%,5%,/,/,
CCCCNC(=O)C(CC)n1c(SCc2cccc(F)c2)nc2ccncc21 (stereo not drawn),/,2%,5%,/,1%,/,/,
O=C(Nc1ccc(F)cc1F)C(Cc1ccccc1)N1Cc2ccccc2C1=O (stereo not drawn),2%,-29%,-7%,-8%,5%,/,/,
COc1ccc2c(C)c(CCC(=O)NCc3ccccc3Cl)c(=O)oc2c1C,33%,18%,3%,-2%,-2%,/,/,
CCOC(=O)c1ccc(NC2=CC(=O)C(=O)c3ccccc32)cc1,3%,?,-6%,35µM*,6%,/,?,
C/C(N)=C(/C#N)C(=O)CSc1nnc(Nc2cccc(C)c2)s1,40µM*,?,?,20µM*,?,75*,?,
CCCCCCCCN1[C@@H](CC(=O)O)c2cc(C(F)(F)F)ccc2S1(=O)=O,/,?,-18%,-2%,/,/,/,
Cc1ccc(C=C2C(=O)c3ccccc3C2=O)o1,14µM*,22µM*,?,13µM*,0%,47*,48*,Pol kappa inh-2=42*
CCOC(=O)Cc1csc(NC(=O)Nc2ccc(Cl)cc2)n1,17%,-17%[58.9 µM],-2%,-20%,4%,/,/,
CCOc1ccccc1NC(=O)CN1C(=O)CC(c2ccc(C)c(C)c2)=Nc2ccccc21,8%,?,-4%,-15%,6%,/,/,
